Source: PubChem BioAssay AID460 (PCMD, 2006)
In all, about 58,000 compounds went through this assay and about 100 (0.17%) were called active. No stated cut-off is given here; in the data, active means inhibition above about 45%; inactive means the rest. Shown is part of a subset that was picked to be rich in actives.

Biological target: Procathepsin L (Homo sapiens) (UniProt P07711)
Test: inhibitors of human cathepsin L, biochemical (AID 460);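 further: 0% = enzyme with no compound and 100% = no enzyme blank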
Details: purified cathepsin L, fluorogenic substrate, fluorescence; hits give high values;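 tested at 10 µM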

Sequence of Procathepsin L (Homo sapiens) (P07711 114-288 limits assumed): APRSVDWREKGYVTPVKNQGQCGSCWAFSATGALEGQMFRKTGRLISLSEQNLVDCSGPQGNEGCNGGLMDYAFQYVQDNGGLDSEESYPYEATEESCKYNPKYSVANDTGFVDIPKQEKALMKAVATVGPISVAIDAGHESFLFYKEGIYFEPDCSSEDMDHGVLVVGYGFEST
Sequence of Procathepsin L (Homo sapiens) (P07711 292-333 limits assumed): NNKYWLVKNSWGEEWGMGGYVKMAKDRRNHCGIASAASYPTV

inhibition, inactive:
O=C(c1ccc2c(c1)N(Cc1ccc(F)cc1)C(=O)CS2)N1CCOCC1 -0.56%, CCCC(=O)C1=C(N(C)c2ccccc2)CC(C)(C)C(C(=O)OC)C1=O (stereo not given) -1.31%, Cc1cccn2c(=O)c3cc(C#N)c(=O)n(CCCN4CCOCC4)c3nc12 -56.6%, CCOc1cccc(=O)c2c(C)n(CC3CCCO3)c(C)c12 (stereo not given) -0.25%, COc1ccc(NC(=O)CN2CCN(S(=O)(=O)c3ccc(F)cc3)CC2)cc1Cl 20.1%, CCN(CC(=O)Nc1ccc2c(c1)OCCO2)Cc1cc(=O)oc2cc(C)c(C)cc12 0.7%, O=C(Nn1cc(C(=O)N2CCN(c3ccccc3F)CC2)c2ccccc2c1=O)c1cnccn1 -5.99%, O=C(NCC1CCCO1)C(C(=O)c1ccccc1)n1cc(Cl)ccc1=O (stereo not given) -10.2%, O=C(CS(=O)(=O)c1cn(Cc2cccc(F)c2)c2ccccc12)N1CCCCC1 17.3%, CCn1c(-c2cc(OC)ccc2OC)csc1=Nc1c(C)n(C)n(-c2ccccc2)c1=O -2.42%, N#CNC1=NCN(CCc2ccccc2)CN1 17.9%, c1ccc2cc(OCCN3CCCC3)ccc2c1 17.4%, O=C(O)C1CC=CCC1C(=O)NCCc1ccccc1 (stereo not given) -8.83%, Cc1cccc(N(CC(O)CN(C)C)S(=O)(=O)c2ccccc2)c1 (stereo not given) -0.65%, Cc1ccc(S(=O)(=O)n2nc(OC(=O)C(C)(C)C)cc2N)cc1 9.62%, CN1c2ccccc2-c2nc3ccccc3n2C1c1ccco1 (stereo not given) -450%, CCOC(=O)c1[nH]c2ccc(C)cc2c1N=C(C)N(C)C 0.54%, Cc1noc(C)c1C(=O)NC(C)c1ccc2c(c1)OCO2 (stereo not given) 19.1%, N#Cc1c2c(c(N3CCN(CCO)CC3)n3c1nc1ccccc13)CCCC2 10.1%, CCOC(=O)c1cc2c(n(-c3ccc(C)cc3)c1=O)CCCC2=O -1.99%, CC(C)(C)c1cc(CN2CCN(CCC#N)CC2)cc(C(C)(C)C)c1O 4.94%, COC(=O)C1C(=O)CC(C)(O)C(C(=O)OC)C1c1ccc2c(c1)OCO2 (stereo not given) 11.2%, c1ccc(-c2cn3cccnc3n2)cc1 -283%, Cc1nc2ccc(NC(=O)N3CCC(c4ccccc4)C3)cc2nc1C (stereo not given) -130%, COc1ccc(C2CC(c3ccc(C)cc3)Nc3nc(N)nn32)cc1 (stereo not given) -0.09%, COc1ccc2[nH]c(=O)c(CN(CC3CCCO3)C(=O)Nc3ccccc3)cc2c1 (stereo not given) -6.3%, CCOc1ccc(C(=O)Nc2ccncc2)cc1 21.4%, COc1ccc(C(=O)NCCc2ccc(S(N)(=O)=O)cc2)cc1OC 15.1%, CC1(C)Oc2ccc3ccc(=O)oc3c2/C(=C/NCCO)C1=O 14.3%, COc1ccccc1N1CCN(C(=O)c2cc(-c3ccc(Cl)c(Cl)c3)on2)CC1 1.59%, CCOc1ccccc1C1NC(=O)NC(C)=C1C(=O)OCc1ccco1 (stereo not given) 16.9%, COc1ccc(CCNC(=O)CSc2nnc(CNC(=O)c3cccs3)o2)cc1OC 3.37%, Cc1cccc(N2C(=O)SC(N(CC(=O)O)c3cccc(C)c3)C2=O)c1 (stereo not given) 18.4%, O=c1cc(Cn2nnc(-c3ccc(Cl)cc3)n2)nc2sccn12 18.2%, C=CCn1c(COc2ccccc2F)nnc1SCC(=O)N1CC(=O)Nc2ccccc21 2.58%, Cc1cc(C)c(C(=O)CN2C(=O)CCC2=O)cc1C 5.02%, COC(=O)c1ccc(CN(c2ccccc2OC)S(=O)(=O)c2cccs2)o1 14%, COCCn1c(=O)[nH]c2cc(C(=O)NCc3cccnc3)ccc2c1=O 1.59%, C[C@H](NC(=O)OC(C)(C)C)c1nnc(SCC(N)=O)o1 9.7%, COc1cc(C2C(C#N)=C(C)NC3=C2C(=O)CC(C)(C)C3)ccc1O (stereo not given) 4.18%, C[N+](C)(C)CCNC(=O)c1c(O)c2c([nH]c1=O)CCCC2 8.42%, COc1ccc(-c2nnn(Cc3nc(N)nc(N4CCCCC4)n3)n2)cc1 -3.62%, OC1CN=C2Sc3ccccc3N2C1 (stereo not given) -0.84%, COc1ccc(CN2CN(C(C)C)CSC2=S)cc1 17%, COc1ccc(OC)c2c(N)c(C#N)c(C(F)(F)C(F)(F)F)nc12 -8.11%
